# Test results as given in PubChem BioAssay AID651821 (The Scripps Research Institute Molecular Screening Center, 2012).
# In all, about 370,000 compounds went through this assay and about 4,700 (1.3%) were called active.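 The calls were made as follows: active = inhibition above the plate cutoff, the mean of all test compounds on that plate plus 3 SD (cut at about 35% in these data); inactive = the rest.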 Shown is part of a subset that was picked to be rich in actives.
# Assay: small molecules binding CAG repeat RNA – biochemical, fluorescence, primary screen (AID 651821);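 also: 0% = DMSO alone and 100% = 100 µM mitoxantrone as full dye displacement; higher means more dye released from RNA so lower well fluorescence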
# Conditions: r(CAG) RNA repeat, TO-PRO-1 dye displacement fluorescence; at 3 µM; active compounds read high
row,SMILES,inhibition
1,COc1ccccc1C(=O)Nc1nc2nc(-c3ccccc3)cc(=O)n2[nH]1,7.94% (inactive)
2,Clc1ccc(C(Cn2ccnc2)OCc2ccsc2Cl)c(Cl)c1 (configuration not stated),2.12% (inactive)
3,COCC(=O)N[C@@H]1C[C@@H]2O[C@@H](CO)CC[C@@H]2O[C@@H]1CCc1ccc(-c2ccccc2)cc1,-0.99% (inactive)
4,O=C(CSc1nc2ccccc2s1)NN=Cc1ccc(O)cc1O,11% (inactive)
5,CC1(C(=O)NS(=O)(=O)c2ccccc2)CCN1C(=O)C/C=C/c1ccccc1 (configuration not stated),7.12% (inactive)
6,CCOc1ccc(NC(=O)CSc2nc3ccccc3c(=O)n2Cc2cccs2)cc1,1.43% (inactive)
7,COc1cc(OC)c(S(=O)(=O)Nc2ccccc2C(=O)O)cc1S(=O)(=O)Nc1ccccc1C(=O)O,63.4% (active)
8,CN(Cc1ccccc1)CC(O)COc1ccc(CNCc2cc3ccccc3s2)cc1 (configuration not stated),-2.3% (inactive)
9,COc1ccc(CSc2nnc(-c3cccc(C)c3)n2C)cc1,-0.02% (inactive)
10,Cc1ccccc1NC(=O)Cn1nnc(-c2ccccc2F)n1,0.27% (inactive)
11,COCc1[nH]nc2c1C(c1ccccc1)N(c1ccccc1)C2=O (configuration not stated),-0.7% (inactive)
12,COc1ccc(-c2cc3ccc(OCc4nn[nH]n4)cc3oc2=O)cc1,44.7% (active)
13,COC(=O)C(C(=O)OC)c1ccccc1NS(=O)(=O)c1cccc2ccccc12,6.69% (inactive)
14,C=CCn1c(=S)[nH]c2scc(-c3ccco3)c2c1=O,51.7% (active)
15,COc1ccc(-n2c(COc3ccc(C)cc3)nnc2SCC(=O)Nc2ccc(Oc3ccccc3)cc2)cc1,5.38% (inactive)
16,Cc1ccc(C)c(NC(=O)CCS(=O)(=O)c2ccccc2)c1,5.79% (inactive)
17,CCOc1cc(C(=O)Nc2ccc(S(=O)(=O)Nc3cnc4ccccc4n3)cc2)cc(OCC)c1OCC,66.1% (active)
18,O=c1[nH]c(-c2ccccc2)cn1C1CCN(Cc2ccc(-c3nc4ccc(F)cc4nc3-c3ccccc3)cc2)CC1,14.3% (inactive)
19,CCOc1ccccc1C(=O)N1CCC[C@@H]1C(=O)N1CCC[C@H]1C(=O)NCc1ccccc1,-1.61% (inactive)
20,CCSc1nc(-c2ccc(OC)cc2)cc(-c2ccc(OC)cc2)c1C#N,0.76% (inactive)
21,CN(Cc1ccccc1)S(=O)(=O)c1nnc(NC(=O)c2ccccc2F)s1,54.3% (active)

row,SMILES,inhibition
1,CN[C@H]1C[C@H]2c3[nH]c4c(-c5ccccc5)cccc4c3CCN2C(=O)[C@H]1[C@H](C)O,1.12% (inactive)
2,COc1cccc(CNC(=O)CNS(=O)(=O)c2ccc3nc(C)sc3c2)c1OC,0.91% (inactive)
3,COc1ccc(-n2c(SCC(=O)Nc3ccc4c(c3)OCCO4)nnc2-c2ccc(Cl)cc2)cc1,6.74% (inactive)
4,CCCCOCCCNC(=O)C[C@H]1C[C@@]2(C(=O)OC)C(=C[C@H](COCc3ccccc3)O[C@@H]2C)N(Cc2cccc3ccccc23)C1=O,4.81% (inactive)
5,O=C(c1cccnc1)N(c1cc2sc(=O)oc2c2ccccc12)S(=O)(=O)c1ccccc1,80.7% (active)
6,NC(=O)Cc1ccc2sc(-c3ccccc3)nc2c1,1.7% (inactive)
7,O=C(NC(=S)Nc1ncccn1)c1ccccc1Br,-2.07% (inactive)
8,C=CCN=C1NC(c2ccccc2)C(C(=O)OC)=C(C)N1Cc1ccc(C(F)(F)F)cc1 (configuration not stated),8.06% (inactive)
9,CCN=C1SC(CC(=O)Nc2ccc(C)cc2)C(=O)N1CC (configuration not stated),-2.97% (inactive)
10,COc1ccc2c(c1)CN1CN(CCc3ccccc3)S(=O)(=O)CC21 (configuration not stated),3.05% (inactive)
11,CC(C)[C@H](NC(=O)OCc1ccccc1)C(=O)OCc1ccccc1,-7.02% (inactive)
12,Cc1ccc(-n2c(SCC(=O)Nc3ccc(S(=O)(=O)Nc4nccs4)cc3)nnc2-c2ccncc2)cc1,67.7% (active)
13,CCOC(=O)C1Nc2ccc(C(F)(F)F)cc2C2C=CCC12 (configuration not stated),60.5% (active)
14,COC(=O)Cc1nnn2c1[C@H](C)[C@H](c1ccccc1[N+](=O)[O-])OCC2,2.71% (inactive)
15,CCCCCCc1cc2cc(-c3nnc(-c4cccc(OC)c4)o3)c(=O)oc2cc1O,0.83% (inactive)
16,O=C(Nc1c(-c2ccccc2)nc2c(Br)cc(Br)cn12)c1ccco1,7.88% (inactive)
17,COC(=O)[C@]12C[C@H](CC(=O)NCCc3ccccc3OC)C(=O)N(Cc3ccco3)C1=C[C@H](C(C)C)O[C@@H]2C1CC1,3.46% (inactive)
18,C=CCc1ccc(OCC(O)CN2CCN(Cc3ccccc3)CC2)c(OC)c1 (configuration not stated),-8.04% (inactive)
19,COc1cc(/C=C2/C(=O)NN(c3cccc(Cl)c3)C2=O)cc(Br)c1O,64% (active)
20,O=C(CCN1CCCCC1)N=Nc1c(O)[nH]c2ccccc12,4.74% (inactive)
21,Cc1ccccc1S(=O)(=O)N1[C@@H](c2cccc(Cl)c2)C(C(=O)OC(C)(C)C)=CC[C@H]1c1ccc(Cl)cc1,3.52% (inactive)

row,SMILES,inhibition
1,CC(NCC(=O)Nc1cc(Cl)cc(Cl)c1)c1ccccc1 (configuration not stated),-5.58% (inactive)
2,CC(CCN1CCC(C(O)(c2ccccc2)c2ccccc2)CC1)Oc1ccc([N+](=O)[O-])cc1Cl (configuration not stated),2.17% (inactive)
3,Cc1ccc([C@@H]2CC=C(C(=O)O)[C@H](c3cccc(Cl)c3)N2S(=O)(=O)c2ccc(C)cc2)cc1,77.2% (active)
4,O=C(O)Cn1cnc2c(NCc3ccccc3)ncnc21,2.28% (inactive)
5,Cc1ccc(OCC(=O)Nc2ccc(C(=O)O)cc2NC(=O)COc2ccc(C)c(C)c2)cc1C,19.4% (inactive)
6,O=C1c2cccc3cc(Br)cc(c23)C(=O)N1Nc1ccccc1,36.1% (active)
7,Cc1ccc(NC(=O)Nc2nnc(-c3ccncc3)s2)cc1,56.5% (active)
8,CC(C)OC(=O)c1ccc(COc2ccc3ccc(=O)oc3c2)o1,-0.52% (inactive)
9,COc1ccc(-n2c(SCC(=O)Nc3ccc4cn[nH]c4c3)nnc2-c2cccnc2)cc1,5.12% (inactive)
10,O=C(Nc1ccc(S(=O)(=O)Nc2nccs2)cc1)c1cccc(S(=O)(=O)N2CCOCC2)c1,34.7% (active)
11,COc1ccc(S(=O)(=O)N(CC(=O)N/N=C/c2ccc(C(=O)O)cc2)Cc2ccccc2)cc1OC,25.2% (inactive)
12,CC1CCN(C(=O)c2ccccc2NC(=O)Cc2ccccc2)CC1,-6.63% (inactive)
13,Cc1cc(=O)oc2c3c(cc(OCC(=O)N[C@H](C(=O)O)c4ccccc4)c12)OC(C)(C)CC3,33.1% (inactive)
14,Cc1ccc(C2NC(C(=O)O)CS2)cc1 (configuration not stated),0.84% (inactive)
15,O=C(NCC1(N2CCCCC2)CCCCC1)c1cccc(S(=O)(=O)Nc2ccccc2Cl)c1,16.6% (inactive)
16,COC(=O)C1CN(CC(C)C)CCS(=O)(=O)N1Cc1ccc(F)cc1 (configuration not stated),-0.73% (inactive)
17,COc1ccc(-c2cc(-c3nnc(SCc4ccc([N+](=O)[O-])cc4)n3N)[nH]n2)cc1,9.69% (inactive)
18,NC(c1ccccc1)c1csc(NC(=O)Nc2cccc(C(F)(F)F)c2)n1 (configuration not stated),42.2% (active)
19,CCN(CC(=O)Nc1cc(Cl)ccc1C)C(=O)Cn1c(=O)cnc2ccccc21,-5.99% (inactive)
20,CCC(C(=O)Nc1c(C)cccc1C)n1c(-c2cc(C)cs2)nc2ccccc21 (configuration not stated),2.46% (inactive)
21,C=CCN1C(=O)[C@@H](CC(=O)NCCCCc2ccccc2)[C@]2(C(=O)OCC)CCCCC/C=C/12,3.6% (inactive)

row,SMILES,inhibition
1,O=C(NC1CCCCN(Cc2cccc(C(F)(F)F)c2)C1=O)c1ccccc1I (configuration not stated),-0.65% (inactive)
2,O=C(CSc1nc2ccccc2nc1N1CCCCC1)N1CCN(S(=O)(=O)c2cccc([N+](=O)[O-])c2)CC1,12% (inactive)
3,CCC(C)C(N=C1NS(=O)(=O)c2ccccc21)C(=O)N1CCC(C)CC1 (configuration not stated),-5.03% (inactive)
4,COc1ccc(-c2nc3ccc(Br)cn3c2Cc2ccc(C)cc2)cc1OC,40.1% (active)
5,O=C(COc1ccccc1)Nc1ccc(C(=O)N2CCCC2)cc1,-1.86% (inactive)
6,Cc1ccc(OCCC(=O)Nc2ccc(S(=O)(=O)Nc3nccs3)cc2)cc1,36.9% (active)
7,COc1ccc(OC)c(S(=O)(=O)Nc2ccccc2F)c1,-3.01% (inactive)
8,COc1cccc(CNC(=O)C2CCCN(c3nc4ccccc4o3)C2)c1OC (configuration not stated),4.36% (inactive)
9,CC(Oc1ccc2ccccc2c1)C(=O)NNC(=S)NC(=O)c1ccco1 (configuration not stated),48.2% (active)
10,Cc1cccc(NC(=O)c2cc3c(C)nn(-c4ccccc4)c3s2)c1,11.1% (inactive)
11,CCCCCC(O)c1cccc(OCc2ccc3ccccc3n2)c1 (configuration not stated),1.42% (inactive)
12,COc1ccc(Cl)cc1NC(=O)COC(=O)C(CC(C)C)N1C(=O)C2CC=CCC2C1=O (configuration not stated),-0.39% (inactive)
13,O=C1NC(=O)C2C1C(c1ccc([N+](=O)[O-])cc1)=NN2Cc1ccccc1 (configuration not stated),10.9% (inactive)
14,O=C(N/N=C/c1cc([N+](=O)[O-])ccc1O)/C(=C\c1cccs1)NC(=O)c1ccccc1,32.3% (inactive)
15,COc1ccc(N2CCN(CCNS(=O)(=O)c3ccc([N+](=O)[O-])cc3)CC2)cc1,0.28% (inactive)
16,N#Cc1ccc(OCCCN2CCC(C(O)(c3ccccc3)c3ccccc3)CC2)c(F)c1,-1.54% (inactive)
17,FC(F)(F)c1cccc(Cn2ccc3ccc(-c4ccc5ccn(Cc6ccccc6)c5c4)cc32)c1,11% (inactive)
18,Cc1cc(NCCc2c[nH]c3ccccc23)ccc1Oc1cccnc1,7.17% (inactive)
19,C[C@H]1[C@H](c2ccccc2)Oc2cc(Br)ccc2S(=O)(=O)N1Cc1cccc(F)c1,3.74% (inactive)
